# Screening data as filed in PubChem.
# Cruzain noTriton = blocks cruzain activity in detergent-free assay; P25779; purified cruzain, Z-FR-AMC fluorescence, no detergent; Potency, µM, inactives show max response, negative = inhibition, hits mostly inhibitors; 200,000 tested, 2.3% active; AID 1476;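 further: plate controls were enzyme without inhibitor for no effect and buffer without enzyme for full effect; nearly all actives have a fitted effect of over 40% in size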
# Target sequence (P25779 123-467 limits assumed): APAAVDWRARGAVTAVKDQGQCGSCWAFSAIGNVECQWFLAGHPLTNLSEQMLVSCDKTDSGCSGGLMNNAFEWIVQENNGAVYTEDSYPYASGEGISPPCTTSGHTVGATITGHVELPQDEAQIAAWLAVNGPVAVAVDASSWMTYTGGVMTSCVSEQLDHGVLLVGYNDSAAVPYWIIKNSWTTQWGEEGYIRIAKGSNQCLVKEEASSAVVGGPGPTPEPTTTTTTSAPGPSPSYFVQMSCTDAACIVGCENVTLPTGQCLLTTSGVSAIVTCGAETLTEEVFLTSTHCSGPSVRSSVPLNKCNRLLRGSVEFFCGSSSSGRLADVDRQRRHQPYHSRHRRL
#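 Purified cruzain at 1.5 nM, pre-incubated 15 min with compound at room temperature in 100 mM sodium acetate pH 5.5, 5 mM DTT, 0.00005% Triton X-100. Reaction started with 2 uM Z-FR-AMC; AMC fluorescence increase over 60 s gives rate.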
# Cruzain Triton = blocks cruzain activity in presence of Triton detergent | purified cruzain, Z-FR-AMC fluorescence, 0.01% Triton | Potency, µM, for inactives: max response, negative = inhibition, usual class: inhibitors | 200,000 tested, 0.43% active | AID 1478;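 further: plate controls were neutral wells for no effect and buffer without enzyme for full effect; nearly all actives have a fitted effect of over 40% in size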
#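 Cruzain (1.5 nM) preincubated 15 min at RT with compound in 100 mM sodium acetate pH 5.5, 5 mM DTT, 0.01% Triton X-100. Reaction started with 2 uM Z-FR-AMC; AMC fluorescence (ex 360/em 450 nm) change over 60 s gave rate.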
# Active calls of the source: *; ? = inconclusive. A selection: hits, their analogues and other compounds. The true share with any hit is near 2.4%. The call rests on the fitted dose curve; in most records, active means well fitted curve in the direction sought with a large enough effect; inconclusive means small, poorly fitted or top-dose-only effect, or another doubt; inactive means no such curve, though single readings can be large; an effect the other way counts as inactive or inconclusive. Potency means the concentration at half of the fitted maximal effect.
SMILES,Cruzain noTriton,Cruzain Triton
COc1ccc(-c2csc(NC(=O)c3nc(-c4ccccc4)oc3C)n2)cc1,7.94µM*,4.7%
CSc1ncc2c(n1)-c1ccccc1N(Cc1ccccc1)S2(=O)=O,-10.1%,-0.1%
COc1ccc(/C=C/C=N/NC(=O)COc2ccc(OC)cc2)cc1,0.1%,-4.9%
Cc1ccccc1OCCn1c(CCNC(=O)C(C)C)nc2ccccc21,1.4%,-4.1%
O=C(Nc1ccc(N2CCCC2)cc1)c1cccc(-c2cc3ccccc3oc2=O)c1,3.98µM*,-15.6%
Cc1ccc(NCC(=O)N/N=C\C(Br)=C\c2ccccc2)cc1,12.6µM*,1.6%
CCOc1ccc(C(=O)c2c(N)c(-c3nc(-c4ccc5c(c4)OCO5)cs3)c3ccccn23)cc1,-18.6%,-1.7%
Cc1ccc(C(=O)C(OC(=O)CNS(=O)(=O)c2ccccc2)c2ccccc2)cc1 (stereo unspecified),31.6µM*,?
CC(C)c1ccc2oc(-c3cccc(NC(=O)c4ccc5c(c4)OCCO5)c3)nc2c1,1.8%,-3.3%
CCc1ccc(N2C(=O)CSC23C(=O)N(Cc2ccc(C)cc2)c2ccccc23)cc1 (stereo unspecified),-25.6%,-8.6%
Cc1ccc(S(=O)(=O)Nc2ccc3c(c2)c(C(=O)OC(C)C)c(C)n3S(=O)(=O)c2ccc(C)cc2)cc1,5.01µM*,-3.0%
COc1ccc(S(=O)(=O)N2CCC(N3CCN(Cc4ccccc4)C(=O)C3=O)CC2)cc1,3.3%,3.3%
CCOC(=O)c1ccc(N2C(=O)c3n[nH]c(-c4cccs4)c3C2c2ccc(CC)cc2)cc1 (stereo unspecified),5.01µM*,-6.1%
CCc1ccc(NCc2cc3cc4c(cc3n(CC(=O)Nc3ccc(Cl)cc3)c2=O)OCO4)cc1,15.8µM*,-1.3%
CC1(C)[C@@H](CC(=O)O)CCC[C@@H]1CC(=O)O,1.9%,5.0%
Cc1ccc(-c2nc(S(=O)(=O)c3ccccc3)c(N3CCN(c4ccccc4)CC3)o2)cc1,-8.8%,-1.0%
O=C1C(=Cc2ccco2)C(=O)c2ccccc21,-4.8%,-4.5%
CCCCCCc1cc2cc(S(=O)(=O)c3ccc(Cl)cc3)c(=O)oc2cc1O,12.6µM*,-5.2%
Cc1cc(C(=O)CSc2nnnn2-c2ccccc2)c(C)n1CCc1ccccc1,-9.3%,0.5%
C#CCOCCOCCOCCNc1nc(N2CCN(C(=O)[C@H](C)n3cc(CCCN=C(N)N)nn3)CC2)nc(N2CCN(C(=O)[C@H](CCCCN)n3cc(CCCC)nn3)CC2)n1,-0.3%,-15.0%
O=C(CN1C(=O)C(c2ccc(F)cc2)=NC12CCCCCC2)Nc1ccc(F)c(Cl)c1,-17.3%,-7.3%
CCOC(=O)CNS(=O)(=O)c1ccc(C)cc1,-5.2%,-1.5%
CC(CCc1ccccc1)NC(=O)c1ccc(C(=O)NC(C)CCc2ccccc2)cc1 (stereo unspecified),25.1µM*,1.0%
CCCCN(CCCC)CC(O)Cn1cc(/C=C/C(=O)c2ccccc2)c2ccccc21 (stereo unspecified),-0.8%,-7.2%
O=C(NCCc1ccccc1)c1cnc2sc(N3CCCCC3)nn2c1=O,-9.4%,-9.1%
SMILES,Cruzain noTriton,Cruzain Triton
Cc1ccc(/C=C/C(=O)c2nc3ccccc3[nH]2)cc1,-8.0%,2.8%
CCOC(=O)c1ccc(NC(=O)Nc2ccc3c(c2)OCCO3)cc1,0.5%,-11.7%
CCCCSc1nnc2c(n1)[nH]c1ccccc12,25.1µM*,-0.4%
C=C1C(=O)[C@]23[C@H](O)[C@H]1CC[C@H]2[C@@]12COC3(O)[C@H](O)[C@@H]1C(C)(C)CC[C@@H]2O,-1.2%,-3.7%
Cc1cc(C)cc(NC(=O)C2CC(=O)N(c3ccccc3)C2)c1 (stereo unspecified),1.2%,-2.5%
O=C(Cc1ccccc1)Nc1nc2ccccc2[nH]1,2.3%,0.2%
O=[N+]([O-])c1ccc2c(N=Nc3ccc4ccccc4c3O)c(O)cc(S(=O)(=O)O)c2c1,11.1%,-26.9%
O=C(COc1ccc(Cl)cc1)Nc1cc(S(=O)(=O)N2CCCCC2)ccc1N1CCCCC1,15.8µM*,-1.8%
CC(C)(C)C(=O)Nc1ccc2nc(SCCOc3ccccc3Cl)sc2c1,-4.0%,-6.0%
O=C(c1cccc(N2C(=O)C3CC=CCC3C2=O)c1)N1CCN(c2ccccc2)CC1 (stereo unspecified),15.8µM*,22.4µM*
Clc1cccc(CSc2nnc(C3CCNCC3)o2)c1,-11.1%,-1.0%
CCOC(=O)C1CCN(C(=O)C2CCN(c3nnc(C)c4c(C)n(-c5ccccc5)nc34)CC2)CC1,8.6%,-3.3%
CCCCCCN(C(=O)CCCCCN1C(=O)NC(c2ccc(-c3ccccc3)cc2)C(C(=O)OCc2ccccc2)=C1C)C(C(=O)NCCCC)c1ccc(-c2ccccc2)cc1 (stereo unspecified),?,-1.2%
CCOC(=O)c1ccccc1NC(=O)Cn1cc(C(=O)c2cccc(OC)c2)c(=O)c2ccc(C)nc21,-4.9%,-1.6%
COc1cccc(-c2csc(-c3c(N)c(C(=O)c4ccc5c(c4)OCO5)n4ccccc34)n2)c1,3.16µM*,-2.1%
COc1cccc(Nc2ccc3cc(S(=O)(=O)N4CCC(C)CC4)ccc3n2)c1,4.2%,-3.8%
CCn1c(CNC(=O)c2ccc(OC)cc2)nnc1SCC(=O)Nc1ccc(OC)cc1,-4.2%,1.8%
Cc1cc(C)c(NC(=O)CSc2ncc(S(=O)(=O)c3ccc(C(C)(C)C)cc3)c(=O)[nH]2)c(C)c1,?,-0.1%
Cn1cc(Cl)c(C(=O)OCC(=O)Nc2nc(-c3ccc(Br)cc3)cs2)n1,31.6µM*,-5.7%
c1ccc2sc(SCN(C3CCCCC3)C3CCCCC3)nc2c1,5.7%,-1.8%
CC(C)(C)c1ccc(C(=O)Nc2ccc(NC(=O)c3ccc(Cl)c(Cl)c3)cc2)cc1,-4.7%,0.1%
CCc1cc(C(=O)N=Nc2c(O)[nH]c3ccc([N+](=O)[O-])cc23)c2ccccc2n1,-26.6%,-14.2%
O=C(CNC(=O)c1ccccc1)OC(C(=O)c1ccccc1)c1ccccc1 (stereo unspecified),3.98µM*,6.31µM*
O=C(O)[C@@H]1[C@@H]2C[C@H]([C@@H](Br)[C@H]2N2C(=O)CCC2=O)[C@@H]1C(=O)O,11.1%,2.9%
CC1Cc2ccccc2N1Cc1nc2cc(C(F)(F)F)ccc2c(=O)[nH]1 (stereo unspecified),25.1µM*,1.3%
SMILES,Cruzain noTriton,Cruzain Triton
CCOC(=O)c1cc(-c2ccc(F)cc2)n(CCC(=O)Nc2cc(OC)cc(OC)c2)c1C,0.9%,-7.3%
CCCN1CCCc2cc(CN(CCCN3CCOCC3)C(=O)Nc3ccc(Cl)c(Cl)c3)ccc21,5.9%,-5.8%
O=C(Cn1c(=O)c(CNc2ccccc2)cc2cc3c(cc21)OCCO3)Nc1ccccc1Cl,26.1%,-2.3%
Clc1ccc(Oc2ncnc3oc(-c4ccccc4)cc23)cc1,20µM*,-0.6%
CCOc1ccc(C(=O)c2c(N)c(-c3nc(-c4ccc(OCC)cc4)cs3)c3ccccn23)cc1,-19.1%,-1.8%
COc1cc(N=C(N)N=C(N)N)c2ncccc2c1,0.4%,-0.7%
CCc1ccc(NC(=O)c2ccc3oc(=O)n(Cc4ccccc4)c3c2)cc1,29.7%,1.3%
O=C(Cc1c[nH]c2ccccc12)Nc1nc2ccccc2[nH]1,25.1µM*,-25.9%
CCCN1C(=O)c2[nH]nc(-c3ccccc3O)c2C1c1ccc(OCc2ccccc2)c(OC)c1 (stereo unspecified),?,-8.3%
CCc1ccc(NCc2cc3cc4c(cc3n(CC(=O)Nc3ccc(C)cc3)c2=O)OCO4)cc1,-21.7%,-3.3%
COc1ccc(OC)c(N=c2ssnc2Cl)c1,?,-14.7%
Cc1ccc(NC2CC(=O)N(c3ccc(N4CCCCC4)cc3)C2=O)cc1 (stereo unspecified),7.94µM*,-2.4%
Cc1ccc(C(=O)NC(=S)N2CCN(c3ccc([N+](=O)[O-])cc3)CC2)cc1,14.1%,-8.1%
